uPA surface inh: cell surface uPA generation inhibition. cell surface uPA generation assay, qHTS. Potency, µM (doses to about 38.3 µM), for inactives: at the highest dose activity change, negative = inhibition, hits mostly inhibitors. 330,000 tested, 0.31% active. AID 540303; active means well fitted inhibition curve with a large enough effect; inconclusive means small, poorly fitted or top-dose-only effect; inactive means no such curve, though single readings can be large or run the other way; tested in mouse RAW 264.7 cells; further: potency means the concentration at half of the fitted maximal effect; nearly all actives have a fitted effect of over 55% in size
HT1080 IDH1KD tx: toxicity to HT-1080 IDH1 knockdown cells (counter line); Potency, µM (series often up to 46.1 µM), for the others: top-dose activity, negative = toxicity, actives largely listed as cytotoxic; HT-1080 IDH1 knockdown viability, ATP luminescence, 48 h; 360,000 tested, 2% active;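 further: potency means the concentration at half of the fitted maximal effect; 0% = DMSO wells and -100% = cell-free medium wells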
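Luminescent ATP read-out (CellTiter-Glo, 10 min at room temperature) after 48 h compound exposure at 37 °C gave viability of IDH1-knockdown HT-1080 cells. Activity was normalised to DMSO and cell-free wells, then fitted as concentration-response curves.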
IL-1B inflam inh: inflammasome signaling inhibition, IL-1 beta readout; THP-1 LPS/ATP IL-1B secretion, AlphaLISA, 16 h; stronger effect = lower value; activity change, % at 57.5 µM; 360,000 tested, 4.7% active; AID 743279; in the data active means activity change below about -50%; inconclusive means mostly about -30% to -49%
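THP-1 cells pretreated 1 hr with compounds (up to 57.5 uM final), then stimulated with LPS (250 ng/mL final) plus ATP (1.25 mM final); secreted IL-1B measured by AlphaLISA after 16 hr, decreased signal indicating inhibition.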
DT40 TDP1 no CPT: qHTS for Inhibitors of human tyrosyl-DNA phosphodiesterase 1 (TDP1): qHTS in cells in absence of CPT. DT40 Tdp1-/- hTDP1 cells, no CPT, ATP luminescence, 48 h. Potency, µM (titrated, usually from 46.2 µM), without a hit: at the top dose activity change, negative = growth inhibition, actives largely listed as inhibitors. 420,000 tested, 15% active; further: potency means the concentration at half of the fitted maximal effect; nearly all actives have a fitted effect of over 55% in size
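Readout: luminescence from CellTiter-Glo after 30 min in the dark at RT. Cells: DT40 Tdp1-/- with stable hTDP1, 400/well. Exposure: compounds alone, ≥48 hr, 37 °C.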
TDP1 cell CPT: growth inhibition of DT40 Tdp1-/-;hTDP1 cells with camptothecin (screen for TDP1 inhibitors); 420,000 tested, 12% active; AID 686979; Potency, µM (highest dose often 46.2 µM), without a hit: top-dose activity change, negative = growth inhibition, actives largely listed as inhibitors; chicken DT40 Tdp1-/-;hTDP1 cells + 20 nM CPT, ATP luminescence, 48 h; further: potency means the concentration at half of the fitted maximal effect; nearly all actives have a fitted effect of over 55% in size
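Chicken DT40 Tdp1-/- cells complemented with human TDP1, 400 cells/well, exposed to compounds plus 20 nM camptothecin for at least 48 h at 37 C; viability read as ATP content by CellTiter-Glo luminescence.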
HT1080NT lethal: kills 2HG-producing HT-1080-NT fibrosarcoma cells | Potency, µM (series often up to 46.1 µM), for inactives: at the highest dose activity, negative = less viability, most hits filed as cytotoxic | AID 686970 | 360,000 tested, 1.6% active | HT-1080-NT fibrosarcoma viability, CellTiter-Glo ATP luminescence, 48 h;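 further: NT is the 2HG producing partner of a matched IDH1 knockdown line; potency means the concentration at half of the fitted maximal effect; 0% = DMSO-treated cells and -100% = media-only wells without cells; nearly all actives have a fitted effect of over 55% in size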
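Luminescent CellTiter-Glo readout after 48 hours of compound exposure at 37 degrees C defined viability of HT-1080-NT cells. Activity was normalized to DMSO wells and cell-free media wells; concentration-response curves were fitted and assigned curve classes.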
Starred values were filed as active, the others as inactive; i = inactive; ? = inconclusive; nt = not tested or not shown; ! = not active in a repeat; [ ] = another dose, or the depositor's remark. This is a sample that favours compounds with a hit; in the whole collection about 19% have one here. Unless noted, the call rests on the fitted dose curve; in most records, active means well fitted curve in the direction sought with a large enough effect; inconclusive means small, poorly fitted or top-dose-only effect, or another doubt; inactive means no such curve, though single readings can be large; an effect the other way counts as inactive or inconclusive. Unless noted, on the % scale 0 is the no-effect control and ±100 the full control effect.

SMILES	uPA surface inh	HT1080 IDH1KD tx	IL-1B inflam inh	DT40 TDP1 no CPT	TDP1 cell CPT	HT1080NT lethal
O=C1C(=Cc2ccco2)CCCC1=Cc1ccco1	-14%	5%	-25	?	23µM*	1%
Cc1ccc(CNC(=O)C2CCC(CNS(=O)(=O)c3cccs3)CC2)cc1 (stereo not given)	-1%	-7%	-15	-19%	-10%	-13%
COC(=O)[C@@]12C[C@@H](CC(=O)NCc3ccc(C)o3)C(=O)N(Cc3ccccc3)C1=CCC(C)(C)C2	nt	-19%	-5	?	?	-13%
O=C(Nc1c2c(nn1-c1ccccc1)CS(=O)(=O)C2)c1ccccc1Br	-7%	13%	i	3%	0%	4%
Cn1cc([N+](=O)[O-])c(C(=O)Nc2ccc(-c3nc4ccccc4[nH]3)cc2)n1	-6%	?	-12	?	6%	?
CN(c1ccccc1)S(=O)(=O)c1ccc(Cl)c(C(=O)NCC(c2ccco2)N2CCCC2)c1 (stereo not given)	-6%	-1%	-1	13µM*	13µM*	0%
COCCn1c(=O)c(C)nc2cnc(N3CCOCC3)nc21	nt	nt	nt	10%	3%	nt
CC1CCC(C(C)C)C2=C1C(C#N)(C#N)C(C#N)(C#N)C(c1ccccc1)N2 (stereo not given)	-4%	0%[9.24 µM]	-86*	18µM*	?	-26%
COc1ccccc1NS(=O)(=O)c1cccc(C(=O)NCc2ccco2)c1	-1%	-11%	-13	-22%	-16%	-5%
COc1cc(NC(=O)c2c(OC)cccc2OC)ccc1NC(=O)c1cc2ccccc2o1	16%	-22%	-28	?	10µM*	-16%
COc1cc(NC(=O)CSc2c3c(nc4ccccc24)CCC3)cc(OC)c1OC	-4%	-9%	-60*	?	?	-12%
CCc1cccc(CC)c1C(OC(C)=O)c1cccnc1 (stereo not given)	-7%	2%	-2	?	-23%	2%
c1ccc(CNc2nc(NCC3CC3)nc3cc(-c4ccccc4)sc23)cc1	nt	?	-116*	10µM*	9.2µM*	23µM*
CN(CC(=O)Nc1ccc(Br)cc1)Cc1ccccc1	8%	5%	-81*	-29%	-26%	-1%
COc1ccc(O)cc1CN1CCN(c2ncc(Cc3ccccc3)cn2)CC1	nt	?	-4	16µM*	23µM*	?
Cn1cccc1C(=O)N1CCC2(CCCN(Cc3nccs3)C2)CC1	nt	nt	nt	?	3%	nt
CCCCNC(=O)/C(C#N)=C/c1ccc(-c2ccc(S(=O)(=O)N3CCOCC3)cc2)o1	-8%	-5%	-6	10µM*	7.3µM*	-2%
CC1(NC(=O)Cc2ccc(S(=O)(=O)N3CCOCC3)s2)CCS(=O)(=O)C1 (stereo not given)	1%	9%	0	-18%	-5%	8%
CCOC(=O)c1ccc(CN(Cc2ccc(F)cc2)S(=O)(=O)c2ccc(F)c(C(=O)Nc3ccc(Cl)cc3F)c2)cc1	nt	nt	nt	-9%	11%	nt
CCOc1ccc(Cl)cc1S(=O)(=O)N1CCC(C(=O)NC2CC2)CC1	-5%	-14%	-14	4%	-1%	-4%
COc1ccccc1N(C)S(=O)(=O)c1ccc(C(=O)N(C)Cc2cccc(F)c2)cc1	nt	0%	0	16µM*	16µM*	6%
CCOc1ccc(CCNC(=O)CCCc2nnc3n(C)c(=O)c4sccc4n23)cc1OCC	nt	nt	nt	8%	-1%	nt
C[C@@H](NC(=O)/C(C#N)=C/c1ccc(O)c(O)c1)c1ccccc1	?	?	28	13µM*!	24µM*	?
CCCOc1ccc(-c2cccc(NS(=O)(=O)c3ccc(CC)cc3)c2)nn1	nt	nt	nt	18µM*	16µM*	nt
CCOC(=O)C1CCN(C(=O)c2ccco2)CC1	-3%	13%	11	5%	2%	7%
SMILES	uPA surface inh	HT1080 IDH1KD tx	IL-1B inflam inh	DT40 TDP1 no CPT	TDP1 cell CPT	HT1080NT lethal
C/C(=N\N=c1/scc(C)n1Cc1ccco1)c1cccc([N+](=O)[O-])c1	1%	11%	-2	?	?	-1%
O=C(NCCC1=CCCCC1)c1ccc2c(=O)n3nc(Nc4ccccc4)sc3nc2c1	nt	nt	nt	3.7µM*	2.3µM*	nt
COc1ccc(-c2cc(C(=O)OCc3ccccn3)c3ccccc3n2)cc1	-3%	-1%	-4	?	?	-10%
Cc1cc(C)c(S(=O)(=O)N2CCN(C(=O)C(C)Cn3cncn3)CC2)c(C)c1 (stereo not given)	-1%	-3%	1	-4%	6%	-13%
CCOC(=O)c1[nH]nc(-c2cc(CC)c(O)cc2O)c1-c1cscn1	nt	?	-61*	?	?	?
Cc1cc2ccccn2c1C(=O)c1ccccc1Br	-9%	?	10	?	16µM*	?
O=C(NCc1ccco1)c1cc(-c2ccccc2)nn1CC1CC(c2cccc([N+](=O)[O-])c2)=NO1 (stereo not given)	0%	4%	-14	?	?	3%
CCOC(=O)Cc1csc(NC(=O)c2sc3nc4c(C)cc(C)cc4cc3c2N)n1	-26%	?	12	18µM*	?	?
NC(=O)c1cc([N+](=O)[O-])c(Cl)cc1NCc1ccccn1	?	-3%	-7	26µM*	?	2%
Cc1cc(CNC(=O)c2cnn(-c3ncc4c(n3)-c3ccccc3CCC4)c2C2CC2)on1	nt	nt	nt	?	-6%	nt
CCOC(=O)c1ccc(NC(=O)c2nc[nH]c2C(=O)NCCCCCNC(=O)OC(C)(C)C)cc1	10%	-2%	-1	18µM*	?	-2%
O=C(c1cnn2c1NC(c1ccco1)CC2C(F)(F)F)N1CCN(c2cccc(Cl)c2)CC1 (stereo not given)	-10%	18µM*	-12	8.2µM*	16µM*	15µM*
COc1ccc(C2(CNC(=O)c3ccc(OC)c([N+](=O)[O-])c3)CCCCC2)cc1OC	-3%	22%	-15	21µM*	?	3%
COc1ccccc1N1CCN(C(=O)CCCn2nc(C)c([N+](=O)[O-])c2C)CC1	2%	-7%	46	?	-20%	2%
Cc1noc(C)c1-c1cc(NCc2cccs2)ncn1	nt	nt	nt	-28%	?	nt
